Assay [1] can be described thus: qHTS assay to identify small molecule agonists of the hypoxia (HIF-1) signaling pathway - cell viability counter screen (AID 1224844; calls by dose curve; further: nearly all actives have a fitted effect of over 50% in size; further: potency means the concentration at half of the fitted maximal effect). The method, boiled down:
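HRE-bla ME-180 cells in medium with 0.5% dialyzed FBS were preincubated 5 hrs at 37C, exposed to compounds for 17 hrs, then viability was read as CellTiter-Glo luminescence after 30 min at room temperature, in the reporter wells.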
In general terms: qHTS replaces the single test concentration by a dilution series.

Assay [2] can be described thus: qHTS assay to identify small molecule agonists of H2AX - cell viability counter screen (AID 1224847; calls by dose curve; further: nearly all actives have a fitted effect of over 30% in size; further: potency means the concentration at half of the fitted maximal effect). In short, it runs like this:
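After overnight plating of 1000 CHO-K1 cells per well, a 15-concentration compound series was applied for 3 hr at 37C. Luminescence from CellTiter-Glo, read following 30 min at room temperature, reflected cell viability.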

Assay [3] can be described thus: qHTS RealTime-Glo MT Cell Viability Assay in HepG2 cells - 24 hour (AID 1224867). Further: nearly all actives have a fitted effect of over 50% in size. Further: potency means the concentration at half of the fitted maximal effect. In short, it runs like this: (§1)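 Cells + NanoLuc/prosubstrate dispensed (600 cells/well) → 5 h at 37 C/5% CO2 → compounds in DMSO transferred → 40 h incubation at 37 C, luminescence read at 0, 8, 16, 24, 32, 40 h.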
The nature of assay [4]: qHTS RealTime-Glo MT Cell Viability Assay in HEK293 cells - 32 hour (AID 1224868). Further: nearly all actives have a fitted effect of over 50% in size. Further: potency means the concentration at half of the fitted maximal effect. The method, boiled down:
(§2)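 Tox21 10K qHTS, HEK293, 600 cells/well, RealTime-Glo reagent co-dispensed with cells; 5 h preincubation, compound by pintool, 37 C, luminescence at 0–40 h.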

Assay [5] is described as follows: qHTS RealTime-Glo MT Cell Viability Assay in HepG2 cells - 40 hour (AID 1224870). Further: nearly all actives have a fitted effect of over 50% in size. Further: potency means the concentration at half of the fitted maximal effect. The method, boiled down: (§3)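 HepG2 cells (600/well) mixed with RealTime-Glo MT reagent, settled 5 h at 37 C/5% CO2 before compound addition. Nonlytic NanoLuc luminescence from viable-cell prosubstrate reduction read repeatedly during 40 h treatment at 37 C.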
A short description of assay [6]: A CellTox Green Cytotoxicity Assay to monitor cytotoxicity in HEK293 cells - 40 hour (AID 1224871). Further: nearly all actives have a fitted effect of over 45% in size. Further: potency means the concentration at half of the fitted maximal effect. The method, boiled down:
(§4)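 HEK293 cells premixed with CellTox Green dye were seeded at 600 cells/well and left 5 h at 37 C/5% CO2 before pin transfer of 23 nL compound in DMSO. Fluorescence from dye bound to dead-cell DNA was read during 40 h treatment.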

A short description of assay [7]: qHTS RealTime-Glo MT Cell Viability Assay in HEK293 cells - 16 hour (AID 1224872). Further: nearly all actives have a fitted effect of over 50% in size. Further: potency means the concentration at half of the fitted maximal effect. The method, boiled down: as §2
Assay [8] can be described thus: qHTS RealTime-Glo MT Cell Viability Assay in HepG2 cells - 8 hour (AID 1224873). Further: nearly all actives have a fitted effect of over 55% in size. Further: potency means the concentration at half of the fitted maximal effect. The method, boiled down: as §3
Assay [9] is described as follows: qHTS RealTime-Glo MT Cell Viability Assay in HEK293 cells - 40 hour (AID 1224874). Further: nearly all actives have a fitted effect of over 50% in size. Further: potency means the concentration at half of the fitted maximal effect. To be noted: RealTime-Glo luminescence; max response: stronger effect = lower value. In short, it runs like this:
(§5)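 HEK293 cells mixed with RealTime-Glo reagents (NanoLuc plus cell-permeant prosubstrate) at 600 cells/well, preincubated 5 h at 37 C/5% CO2, then given 23 nL compound in DMSO. Nonlytic luminescence from viable cells was read at 0, 8, 16, 24, 32 and 40 h.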

The nature of assay [10]: A CellTox Green Cytotoxicity Assay to monitor cytotoxicity in HEK293 cells - 24 hour (AID 1224875). Further: nearly all actives have a fitted effect of over 45% in size. Further: potency means the concentration at half of the fitted maximal effect. In short, it runs like this: as §4
Assay [11] is described as follows: A CellTox Green Cytotoxicity Assay to monitor cytotoxicity in HepG2 cells - 16 hour (AID 1224876). Further: nearly all actives have a fitted effect of over 45% in size. Further: potency means the concentration at half of the fitted maximal effect. The method, boiled down:
(§6)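 HepG2 cells were seeded together with the CellTox Green dye at 600 cells/well, left 5 h at 37 C/5% CO2, then given compounds in DMSO. Fluorescence from dye bound to dead-cell DNA was read repeatedly over 40 h of treatment at 37 C.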

The nature of assay [12]: qHTS RealTime-Glo MT Cell Viability Assay in HepG2 cells - 32 hour (AID 1224877). Further: nearly all actives have a fitted effect of over 55% in size. The method, boiled down: as §1
Assay [13] in a line: A CellTox Green Cytotoxicity Assay to monitor cytotoxicity in HepG2 cells - 24 hour (AID 1224878). Further: nearly all actives have a fitted effect of over 45% in size. Further: potency means the concentration at half of the fitted maximal effect. The method, boiled down: as §6
Assay [14] can be described thus: A CellTox Green Cytotoxicity Assay to monitor cytotoxicity in HepG2 cells - 40 hour (AID 1224879). Further: nearly all actives have a fitted effect of over 40% in size. Further: potency means the concentration at half of the fitted maximal effect. The method, boiled down: as §6
The nature of assay [15]: qHTS RealTime-Glo MT Cell Viability Assay in HEK293 cells - 0 hour (AID 1224880). In short, it runs like this: as §5
Assay [16] can be described thus: qHTS assay to identify small molecule antagonists of the estrogen related receptor (ERR) signaling pathway from Tox21 library (AID 1224848). Further: nearly all actives have a fitted effect of over 50% in size. Further: potency means the concentration at half of the fitted maximal effect. In short, it runs like this:
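ERR reporter cell line (from NTP) seeded 2,000 cells/well, rested 6 h at 37 C/5% CO2, then pin-dosed with compounds in DMSO. After 18 h at 37 C, ONE-Glo added; luminescence read after 30 min at room temperature.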

Assay [17] can be described thus: qHTS assay to identify small molecule agonists of the estrogen related receptor (ERR) signaling pathway from Tox21 library (AID 1224849; calls by dose curve; further: nearly all actives have a fitted effect of over 15% in size). The note with it: ERR reporter cell line, ONE-Glo luciferase, 18 h. In short, it runs like this: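 ERR reporter cell line (NTP) seeded, rested 6 h at 37 C/5% CO2, then pinned with Tox21 compounds in DMSO. After 18 h at 37 C, ONE-Glo luciferase luminescence was read following 30 min at room temperature.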

The nature of assay [18]: A CellTox Green Cytotoxicity Assay to monitor cytotoxicity in HEK293 cells - 0 hour (AID 1224869). Further: nearly all actives have a fitted effect of over 50% in size. In short, it runs like this: as §4
The nature of assay [19]: qHTS assay to identify small molecule agonists of the hypoxia (HIF-1) signaling pathway (AID 1224846; active means well fitted activation curve with a large enough effect in the signal ratio in the repeat runs, not every such curve was filed as active; the % refers to the signal ratio). The method, boiled down:
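HRE-bla ME-180 cells (beta-lactamase reporter under hypoxia response element) were plated at 2,000 cells/well in medium with 0.5% dialyzed FBS, rested 5 hrs, then given compounds in DMSO for 17 hrs at 37C, 5% CO2. Reporter induction was read with CCF4-AM FRET substrate.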

Seven molecules from PubChem BioAssay (Tox21) can be followed below.

Where “and” joins values, the source holds several entries; their conditions need not be identical. Equal entries are not always repeated. Records with an inconclusive call do not appear. The source holds several records for some structures; these can differ, active in one and inactive in another. Calls of active or inactive are those of the source. Unless noted, the call rests on the fitted dose curve; in most records, active means well fitted curve in the direction sought with a large enough effect in the repeat runs; inconclusive means weak or mixed curves; inactive means no such curve, though single readings can be large; an effect the other way counts as inactive or inconclusive.
On the % scale 0 is the no-effect control and ±100 the full control effect.

`CCOP(=S)(OCC)SCSc1cc(Cl)ccc1Cl`: the Potency entry in assay [1], in assay [2], in [3], in assay [4], in assay [5] and in assay [6] was “inactive” in each case. The Potency result in [7], in [8], in assay [10], in [11], in [12] and in [13] was “inactive” in each case. The Potency entry in assay [14] is “inactive”. In addition, the max response in assay [9] is 0.23% (inactive). For the same molecule, the molecule was called inactive in assay [15].
As to `CCCCCCCCCCCC[N+](C)(C)CCOc1ccccc1`, the Potency in assay [1] is 24.6 µM (active) and inactive; in assay [2], 89.8 µM (active) and 49.2 µM (active); in assay [16], 19.3 µM (active) and 21.1 µM (active); in assay [3], 21.9 µM (active) and 9.52 µM (active); in assay [4], 7.76 µM (active) and 9.52 µM (active); in assay [5], 19.5 µM (active) and 6.01 µM (active). The Potency in [6] is 19.5 µM (active) and 23.9 µM (active); in [7], 19.5 µM (active) and 19 µM (active); in [8], 55 µM (active) and 23.9 µM (active); in [9], 6.92 µM (active) and 9.52 µM (active); in [10], 17.4 µM (active) and 23.9 µM (active); in assay [11], 24.6 µM (active) and 19 µM (active). Besides, the Potency in assay [13] is 15.5 µM (active) and 8.49 µM (active); in assay [14] it was 12.3 µM (active) and 6.74 µM (active). Besides, the values for the activity change, positive = activation in assay [17] (at 42.5 µM (top of the series)) and in assay [17] (at 92.4 µM (top of the series)) were -65.5% (inactive) and -76.3% (inactive), respectively. Also, the Potency result in assay [18] is “inactive”. Besides, the outcome in [15] was inactive.
Consider `CC(C)c1ccc(NC(=O)N(C)C)cc1`, for which the Potency entry in [1], in [16], in assay [3], in assay [4], in [18] and in assay [5] was “inactive” throughout. Besides, the Potency entry in [6], in [7], in assay [8], in assay [10], in [11] and in [12] was “inactive” in each case. For the same molecule, the Potency entry in assay [13] and in assay [14] was “inactive” throughout. The call in assay [19] and in [15] was inactive. The activity change, positive = activation in assay [17] (at 92.4 µM (top of the series)) was 33.4% (active). Besides, in assay [9], the max response was 3.89% (inactive).
Consider `CCCCOC(=O)CCC(=O)OCCCC`, for which the Potency result in [1], in assay [2], in [16], in assay [3], in [4] and in assay [5] was “inactive” in each case. The Potency result in assay [6], in assay [7], in assay [10], in assay [11] and in assay [12] was “inactive” throughout. In [17] (at 92.4 µM (top of the series)), the activity change, positive = activation was 0.0296% (inactive). Besides, the max response in [9] is 3.34% (inactive). The result in [15] was inactive.
`COc1ccc(C(=O)c2c(C)n(CCN3CCOCC3)c3ccccc23)cc1`: the Potency result in assay [1], in [2], in assay [3], in assay [18], in assay [5] and in [6] was “inactive” in each case. The Potency result in [7], in assay [8], in [10] and in [12] was “inactive” in each case. Also, the call in [19] and in assay [15] was inactive. The activity change, positive = activation in assay [17] (at 42.5 µM (top of the series)) was -28.1% (inactive).
In the case of `C[C@H]1O[C@H](OC2[C@@H](O)[C@@H](O)C(O)[C@H](O)[C@H]2O)[C@@H](N)C[C@@H]1N=C(N)C(=O)O` (some centres not stated), the Potency entry in assay [1], in assay [2], in [3], in assay [4], in assay [18] and in [5] was “inactive” in each case. Besides, the Potency result in [6], in assay [7], in [8], in [10], in assay [11] and in assay [12] was “inactive” in each case. For the same molecule, the Potency entry in assay [13] and in assay [14] was “inactive” throughout. Besides, the call in assay [19] and in [15] was inactive. Besides, the max response in assay [9] was 5.07% (inactive).
On to `O=C(O)CCCOc1ccc(Cl)cc1Cl`, for which the Potency result in assay [1], in assay [2], in assay [3], in assay [4], in assay [18] and in [5] was “inactive” each time. For the same molecule, the Potency entry in assay [6], in assay [7], in [8], in assay [10], in [11] and in assay [12] was “inactive” in each case. Further, the Potency result in assay [13] and in assay [14] was “inactive” in each case. The result in assay [19] and in assay [15] was inactive. For the same molecule, the max response in assay [9] was 28.1% (inactive) and -0.413% (inactive).
